# According to the supplement of paper PMC4466140:
# Columns and labels:
# Experiment in all cases: SPOT peptide array binding signal intensity (averaged, normalized) (arbitrary units (background-subtracted, floor 0; scale differs between SH3 domains)); higher = stronger binding of the SH3 domain to the peptide
# AgAbp1 = biological target: AgAbp1
# Protocol: (§1)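 GST-tagged SH3 domains from S. cerevisiae (Sc), A. gossypii (Ag), C. albicans (Ca) and S. pombe (Sp) were incubated at 10 ug/ml overnight at 4 C on cellulose SPOT membranes carrying 292 synthetic 15-mer peptides mined from the S. cerevisiae proteome (cysteines replaced by serines). Binding was detected with anti-GST antibody, HRP secondary and chemiluminescence, quantified with Genespotter, and reported as normalized spot intensities averaged over biological replicates.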
# AgBbc1 = biological target: AgBbc1
# Protocol: as §1
# AgBem1-D1 = biological target: AgBem1-D1
# Protocol: as §1
# AgBzz1-D1 = biological target: AgBzz1-D1
# Protocol: as §1
# AgBzz1-D2 = biological target: AgBzz1-D2
# Protocol: as §1
# AgCyk3 = biological target: AgCyk3
# Protocol: as §1
# AgFus1 = biological target: AgFus1
# Protocol: as §1
# AgHof1 = biological target: AgHof1
# Protocol: as §1
# AgHse1 = biological target: AgHse1
# Protocol: as §1
# AgLsb1 = biological target: AgLsb1
# Protocol: as §1
# AgLsb4 = biological target: AgLsb4
# Protocol: as §1
# AgMyo5 = biological target: AgMyo5
# Protocol: as §1
# AgNbp2 = biological target: AgNbp2
# Protocol: as §1
# AgRvs167 = biological target: AgRvs167
# Protocol: as §1
# AgSho1 = biological target: AgSho1
# Protocol: as §1
# AgSla1-D1-D2 = biological target: AgSla1-D1-D2
# Protocol: as §1
# AgSla1-D3 = biological target: AgSla1-D3
# Protocol: as §1
# CaAbp1-D1 = biological target: CaAbp1-D1
# Protocol: as §1
# CaAbp1-D2 = biological target: CaAbp1-D2
# Protocol: as §1
# CaBbc1 = biological target: CaBbc1
# Protocol: as §1
# CaBem1-D1 = biological target: CaBem1-D1
# Protocol: as §1
# CaBzz1-D1 = biological target: CaBzz1-D1
# Protocol: as §1
# CaBzz1-D2 = biological target: CaBzz1-D2
# Protocol: as §1
# CaCyk3 = biological target: CaCyk3
# Protocol: as §1
# CaFus1 = biological target: CaFus1
# Protocol: as §1
# CaHof1 = biological target: CaHof1
# Protocol: as §1
# CaHse1 = biological target: CaHse1
# Protocol: as §1
# CaLsb1 = biological target: CaLsb1
# Protocol: as §1
# CaLsb4 = biological target: CaLsb4
# Protocol: as §1
# CaMyo5 = biological target: CaMyo5
# Protocol: as §1
# CaNbp2 = biological target: CaNbp2
# Protocol: as §1
# CaRvs167 = biological target: CaRvs167
# Protocol: as §1
# CaRvs167-3 = biological target: CaRvs167-3
# Protocol: as §1
# CaSho1 = biological target: CaSho1
# Protocol: as §1
# CaSla1-D1-D2 = biological target: CaSla1-D1-D2
# Protocol: as §1
# CaSla1-D3 = biological target: CaSla1-D3
# Protocol: as §1
# ScAbp1 = biological target: ScAbp1
# Protocol: as §1
binder,measurement,setting,value
LASNSPPVYPKRIRH,SPOT peptide array binding signal intensity,AgAbp1,45
same,SPOT peptide array binding signal intensity,AgBbc1,18.2
same,SPOT peptide array binding signal intensity,AgBem1-D1,≤ 0
same,SPOT peptide array binding signal intensity,AgBzz1-D1,59
same,SPOT peptide array binding signal intensity,AgBzz1-D2,6
same,SPOT peptide array binding signal intensity,AgCyk3,≤ 0
same,SPOT peptide array binding signal intensity,AgFus1,≤ 0
same,SPOT peptide array binding signal intensity,AgHof1,≤ 0
same,SPOT peptide array binding signal intensity,AgHse1,3.5
same,SPOT peptide array binding signal intensity,AgLsb1,2.5
same,SPOT peptide array binding signal intensity,AgLsb4,196
same,SPOT peptide array binding signal intensity,AgMyo5,≤ 0
same,SPOT peptide array binding signal intensity,AgNbp2,≤ 0
same,SPOT peptide array binding signal intensity,AgRvs167,4.17
same,SPOT peptide array binding signal intensity,AgSho1,≤ 0
same,SPOT peptide array binding signal intensity,AgSla1-D1-D2,2
same,SPOT peptide array binding signal intensity,AgSla1-D3,≤ 0
same,SPOT peptide array binding signal intensity,CaAbp1-D1,93
same,SPOT peptide array binding signal intensity,CaAbp1-D2,47.5
same,SPOT peptide array binding signal intensity,CaBbc1,400
same,SPOT peptide array binding signal intensity,CaBem1-D1,6
same,SPOT peptide array binding signal intensity,CaBzz1-D1,165
same,SPOT peptide array binding signal intensity,CaBzz1-D2,44.8
same,SPOT peptide array binding signal intensity,CaCyk3,≤ 0
same,SPOT peptide array binding signal intensity,CaFus1,≤ 0
same,SPOT peptide array binding signal intensity,CaHof1,0.25
same,SPOT peptide array binding signal intensity,CaHse1,≤ 0
same,SPOT peptide array binding signal intensity,CaLsb1,≤ 0
same,SPOT peptide array binding signal intensity,CaLsb4,771
same,SPOT peptide array binding signal intensity,CaMyo5,≤ 0
same,SPOT peptide array binding signal intensity,CaNbp2,≤ 0
same,SPOT peptide array binding signal intensity,CaRvs167,4.17
same,SPOT peptide array binding signal intensity,CaRvs167-3,2.25
same,SPOT peptide array binding signal intensity,CaSho1,3
same,SPOT peptide array binding signal intensity,CaSla1-D1-D2,56
same,SPOT peptide array binding signal intensity,CaSla1-D3,≤ 0
same,SPOT peptide array binding signal intensity,ScAbp1,39.5
